# Screening data as filed in PubChem.
# CYP2C9 inhib = inhibitors of human CYP2C9. P11712. CYP2C9 Supersomes, luciferin-H conversion, luminescence. inhibition, % at 5 µM. 20% of 96,000 active;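 active = blocking of liver enzyme CYP2C9 beyond about 50% at 5 µM, limit read from the data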
# Target sequence (P11712 whole entry, looked up): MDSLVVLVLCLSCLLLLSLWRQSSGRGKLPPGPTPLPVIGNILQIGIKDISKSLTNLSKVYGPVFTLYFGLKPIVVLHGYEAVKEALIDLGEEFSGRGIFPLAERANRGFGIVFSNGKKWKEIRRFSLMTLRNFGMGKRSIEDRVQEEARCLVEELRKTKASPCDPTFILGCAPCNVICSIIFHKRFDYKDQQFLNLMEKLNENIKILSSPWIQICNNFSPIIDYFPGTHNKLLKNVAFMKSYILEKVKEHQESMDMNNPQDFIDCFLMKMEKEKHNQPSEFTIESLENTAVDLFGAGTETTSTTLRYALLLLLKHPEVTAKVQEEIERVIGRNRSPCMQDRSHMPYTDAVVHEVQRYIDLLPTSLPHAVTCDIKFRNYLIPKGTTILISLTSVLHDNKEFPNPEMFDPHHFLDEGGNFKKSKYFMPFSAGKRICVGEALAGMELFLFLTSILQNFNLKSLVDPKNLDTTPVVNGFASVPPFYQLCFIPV
# CYP2C9 activ = increases human cytochrome P450 2C9 activity. P11712. recombinant CYP2C9, luciferin-H conversion, luminescence; hits give high values; factor 1 = untreated enzyme, 0 = blocked. activation factor at 5 µM. 1.4% of 96,000 active. AID 1024;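 active = activation factor of 2 or more for CYP2C9 at a 5 µM dose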;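 note: 0 = sulfaphenazole-blocked wells and 1 = vehicle-only wells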
# CYP2C19 inh = human CYP2C19 inhibition | P33261 | CYP2C19 Supersomes, luciferin-H EGE luminescence, 30 min | inhibition, % at 5 µM | 21% of 96,000 active | AID 778;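 active = CYP2C19 inhibition above a set limit at 5 µM in the primary screen, cut at about 50% in these data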;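 note: plate controls were negative control wells for no effect and 2.5 mM tranylcypromine positive control for full effect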
# Cav3 T inh = blocks human Cav3.2 T-type calcium channel | 4% of 100,000 active | O95180 | B-score at 10 µM | Cav3.2-expressing cells, Fluo-4 calcium fluorescence FDSS; hits give low values;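 active = single-dose well whose peak fluorescence ratio is a statistical outlier from its plate by either plate-standardised score or position-corrected B-score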
# CYP2C19 act = activators of human cytochrome P450 2C19; recombinant CYP2C19, luciferin-H EGE luminescence; hits give high values; 0 = fully inhibited enzyme, 1 = untreated enzyme; activation factor at 5 µM; 96,000 tested, under 10 active;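 active = activation factor of at least 2 at 5 µM in the primary screen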;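 note: 0 = wells with 2.5 mM tranylcypromine and 1 = vehicle-only wells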
# Pyk2 oligo antag = Pyk2 (human) oligomerization antagonism | Q293 cells, Pyk2 FERM NanoBiT luminescence; hits give low values | z-score (the deposit names both 25 µM and 10 µM) | 0.83% of 99,000 active | AID 1347419;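 active = Z-score of -3 or lower, scaled per plate to the spread of control and sample wells; inactive = z-score above -3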;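 note: negative z-score means lost luminescence so less FERM oligomerization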
# The depositor's hits bear a star; x = not tested or not shown. Sampled rows, rich in hits. Any-hit rate of the full collection: about 27%.
SMILES,CYP2C9 inhib,CYP2C9 activ,CYP2C19 inh,Cav3 T inh,CYP2C19 act,Pyk2 oligo antag
COc1ccc(OC)c(NC(=O)CNC(=O)c2cccs2)c1,19,0.8,54*,0.0052,0.5,0.47
Cc1nnc(SCC(=O)Nc2ccc(N3CCOCC3)cc2)o1,-6,1.1,-9,x,1.1,0.45
O=C(Nc1ccc(-c2nc3ccc(NC(=O)c4cccs4)cc3[nH]2)cc1)c1cccs1,21,0.8,11,0.26,0.9,-0.48
COc1ccccc1N1CCN(S(=O)(=O)Cc2ccccc2Cl)CC1,-331,4.3*,73*,-0.3,0.3,-0.43
Cc1cccc(NS(=O)(=O)c2ccc(C3CCCCC3)cc2)c1,44,0.6,69*,-4.5*,0.3,-1
O=C1c2ccccc2NC(c2ccc(O)cc2)N1/N=C/c1ccc(O)cc1 (centres undefined),x,x,x,x,x,0.11
COc1ccc(Cc2nnc(SCc3nc4ccccc4c(=O)[nH]3)o2)cc1,18,0.8,26,0.075,0.7,0.11
O=C(CCCCCn1c(=O)[nH]c2ccccc2c1=O)N1CCN(Cc2ccc3c(c2)OCO3)CC1,80*,0.2,65*,1.3,0.4,1.2
CN1OC(COC(=O)c2ccc(Cl)cc2Cl)CC1c1ccccc1 (centres undefined),-29,1.3,15,-2,0.9,1.3
S=c1[nH]nc(-c2ccc(Br)cc2)n1Cc1ccco1,13,0.9,32,-1.7,0.7,0.22
O=C1c2ccccc2C(=O)c2c(NCc3cccnc3)cccc21,79*,0.2,99*,-0.63,0,-0.71
CCc1cccc(CC)c1NC(=O)C1SC(=Nc2ccccc2C)C(c2nc3ccccc3s2)=C1N (centres undefined),-2,1,-12,x,1.1,0.58
NC(=O)[C@H]1CC2(CC(c3cccc(NC(=O)COc4ccc(Cl)cc4)c3)=NO2)CN1C(=O)C(c1ccccc1)c1ccccc1 (some centres undefined),x,x,x,-2.2,x,x
O=C(C1=C[C@@H](C2CCCCC2)C[C@@H](OCc2ccc(CO)cc2)O1)N1CCN(Cc2ccc3c(c2)OCO3)CC1,x,x,x,-1.1,x,x
CC(/C=C/c1ccccc1)NC(N)=O (centres undefined),61*,0.4,32,-0.85,0.7,-0.01
CC1CN(C(c2cccs2)c2sc3ncnn3c2O)CC(C)O1 (centres undefined),x,x,x,0.7,x,x
CCN1/C(=C/c2ccc3cccc(C)c3[n+]2CC)Sc2ccccc21,24,0.8,2,-3.9*,1,-2.6
O=C(Nc1nncs1)C1c2ccccc2Oc2ccccc21,34,0.7,54*,0.74,0.5,-2.3
COC(=O)c1ccc(-c2ccc(CNCC(O)c3ccccc3)o2)cc1 (centres undefined),28,0.7,60*,x,0.4,1.1
O=C(COC(=O)c1ccccc1Nc1ccccc1)NCc1ccco1,27,0.7,39,-3.1,0.6,-0.78
Cc1cc(-c2nnc3sc(C4CCCCC4)nn23)n[nH]1,2,1,73*,0.65,0.3,1.8
COc1cccc(-c2csc(NC(C)=O)n2)c1,24,0.8,27,-0.21,0.7,0.2
CCCNC(=O)NCCc1c(C)[nH]c2ccccc12,-154,2.5*,45,-0.29,0.6,x
O=C(OCC(=O)c1ccc[nH]1)c1ccc(S(=O)(=O)N2CCCCCC2)cc1,28,0.7,4,0.04,1,1.9
COC(=O)CSc1nnc(CNc2ccc(Cl)cc2)n1-c1ccccc1,27,0.7,54*,-0.2,0.5,1.3
SMILES,CYP2C9 inhib,CYP2C9 activ,CYP2C19 inh,Cav3 T inh,CYP2C19 act,Pyk2 oligo antag
CC(C)NC(=O)Nc1cccs1,x,x,x,0.032,x,0.38
CCOc1ccc(-n2c(C)nnc2SCC(=O)N(CC)CC)cc1,0,1,5,-0.0059,0.9,-1.9
NC(=O)C1CCN(CCC(=O)Nc2cccc(Cl)c2)CC1,10,0.9,18,1.3,0.8,1
CN(c1ccc(C(=O)NCCc2ccccc2)cc1)S(C)(=O)=O,4,1,12,-1.1,0.9,-0.55
Cc1ccc(S(=O)(=O)N2CC3(C)CN(S(=O)(=O)c4ccc(C)cc4)CC(C)(C2)C3=O)cc1,-6,1.1,-12,1,1.1,-0.3
CCN1CCN(S(=O)(=O)c2cc(OCC(=O)NC3CCCCC3)c(C)cc2Cl)CC1,56*,0.4,33,1.3,0.7,1.4
O=C(NCC(=O)N(Cc1ccco1)C(C(=O)NC1CCCC1)c1ccncc1)c1cccs1 (centres undefined),x,x,x,0.074,x,0.43
Cc1ccc(NC(=S)NCc2cccnc2)cc1,14,0.9,70*,0.2,0.3,0.22
Cc1cc(C)c(S(=O)(=O)N(C)CC(=O)NC2CCCC2)c(C)c1,-124,2.2*,80*,0.63,0.2,-0.45
Cc1noc(/C=C/N(C)C)c1S(=O)(=O)N(C)CC(=O)NC1CCCCC1,62*,0.4,39,x,0.6,0.59
Cc1ccc(CNC(=O)Nc2ccccc2)cc1,32,0.7,92*,0.011,0.1,1.1
CC(C)C[C@H]1C(=O)N2CCC[C@H]2[C@]2(O)O[C@](NC(=O)C3C=C4c5cccc6[nH]c(Br)c(c56)C[C@H]4N(C)C3)(C(C)C)C(=O)N12 (some centres undefined),x,x,x,-5.6*,x,x
CCN1C(=O)N[C@@H](CCc2ccccc2)[C@H](C(=O)OC)[C@H]1C,x,x,x,0.18,x,x
NC(=O)CC(NC(=O)c1ccccc1)c1ccc(NCCc2cccc(F)c2)c([N+](=O)[O-])c1 (centres undefined),x,x,x,0.054,x,x
COc1ccc(OC)c(/C(O)=C/C(=O)C(=O)Nc2ccccc2OC)c1,-14,1.1,4,-8.5*,1,0.88
CCC(c1nnnn1C(C)C)N1CCN(C2CCCC2)CC1 (centres undefined),0,1,-10,x,1.1,-0.22
CCOC(=O)C(C)CC(C)C(=O)N1CCOCCOCCN(C(=O)C(C)CC(C)C(=O)OCC)CCOCC1 (centres undefined),8,0.9,10,x,0.9,0.34
O=C(NCCCN1CCOCC1)c1cc(-c2ccc3c(c2)OCO3)nc2ccccc12,54*,0.5,12,0.039,0.9,x
S=C(NCc1cccnc1)Nc1cccc(Cl)c1,66*,0.3,73*,-1.1,0.3,1.1
Cc1ccc(-c2csc(N(C)C(=O)c3c(C)nn(-c4ccccc4)c3Cl)n2)cc1,74*,0.3,44,1.7,0.6,-2
O=S(=O)(c1cccs1)N1CCN(Cc2nc3ccccc3s2)CC1,83*,0.2,85*,-1,0.2,1.1
CN(C)S(=O)(=O)NC(c1ccccc1)c1ccccc1,60*,0.4,83*,-0.0056,0.2,-1.1
O=C(C1=C[C@H](C2CCCCC2)C[C@H](OCc2ccc(CO)cc2)O1)N1CCN(Cc2ccc3c(c2)OCO3)CC1,x,x,x,-0.85,x,x
Cc1ccc(NC(=O)CCC(=O)n2nc(C)cc2C)c(C)c1,-24,1.2,-5,-0.91,1.1,1.9
